Bioassay records (PubChem)
The list is not random: actives were taken first. Their share in the collection is about 3.5%.
GPR151 activ – activators of human GPR151, primary screen, cell-based, PathHunter beta-arrestin, luminescence; activation, % at 11.2 µM; PathHunter beta-arrestin GPR151 cells; hit rate 1% among 650,000; G-protein coupled receptor 151 (Homo sapiens), Q8TDV0; in the data active = activation above about 4.9%;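 also: 0% = median of compound wells and 100% = cells with positive control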
FBW7 act – FBW7 E3 ligase activators, primary screen, biochemical, AlphaScreen, human. F-box/WD repeat-containing protein 7 (Homo sapiens), Q969H0. AlphaScreen FBW7–phospho-cyclin E peptide binding, activator screen. normalized activity (activation), % at 26.1 µM. hit rate 0.13% among 650,000. AID 1259310, 2017; in the data active = normalized activity above about 1.9%;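 also: purified mutant Fbw7 with reduced substrate affinity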
Target sequence (Q969H0 whole entry, looked up): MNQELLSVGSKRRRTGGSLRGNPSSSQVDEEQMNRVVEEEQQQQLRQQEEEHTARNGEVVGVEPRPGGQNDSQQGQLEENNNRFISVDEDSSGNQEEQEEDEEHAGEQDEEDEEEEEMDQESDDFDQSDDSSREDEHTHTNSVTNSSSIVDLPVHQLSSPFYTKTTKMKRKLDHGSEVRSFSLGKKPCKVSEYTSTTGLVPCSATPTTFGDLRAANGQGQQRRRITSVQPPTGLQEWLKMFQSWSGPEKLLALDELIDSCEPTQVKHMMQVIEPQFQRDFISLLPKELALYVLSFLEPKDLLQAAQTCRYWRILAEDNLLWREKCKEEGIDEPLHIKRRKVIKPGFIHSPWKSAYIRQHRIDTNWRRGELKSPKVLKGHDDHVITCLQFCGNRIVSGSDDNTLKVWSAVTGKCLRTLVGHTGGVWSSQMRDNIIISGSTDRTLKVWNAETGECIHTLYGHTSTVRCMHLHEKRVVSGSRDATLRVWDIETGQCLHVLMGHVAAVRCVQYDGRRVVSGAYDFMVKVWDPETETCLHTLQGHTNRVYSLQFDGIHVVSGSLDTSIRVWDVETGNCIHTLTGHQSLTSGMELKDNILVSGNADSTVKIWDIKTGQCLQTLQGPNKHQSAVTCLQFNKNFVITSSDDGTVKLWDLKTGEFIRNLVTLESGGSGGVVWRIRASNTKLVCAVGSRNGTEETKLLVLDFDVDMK
TEAD-YAP inh – TEAD-YAP interaction inhibition, primary screen, TEAD-YAP interaction inhibitor project, luminescence, HEK-TIYL cells. TEAD-Gal4/YAP UAS-luciferase luminescence. inhibition, % at 9.12 µM. hit rate 1.4% among 640,000. AID 1259422, 2018; in the data active = inhibition above about 32%;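 also: 0% = median of test compound wells and 100% = reference inhibitor wells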
MITF primary – MITF inhibitors, primary screen, biochemical, AlphaScreen, human; Microphthalmia-associated transcription factor (Homo sapiens), O75030; AlphaScreen MITF homodimerization, bead proximity signal; hit rate 0.91% among 650,000; inhibition, % at 2.6 µM; in the data active = inhibition above about 50%;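 also: 0% = vehicle wells with protein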
* hit, by the source's call.

SMILES | GPR151 activ | FBW7 act | TEAD-YAP inh | MITF primary
N#Cc1c(N)nc(SCC(=O)c2ccc(F)cc2)c(C#N)c1-c1ccc(O)cc1 | 3.6 | -0.1 | 34.2* | -4.7
CCOc1ccc(NC(=O)CSc2nc3ccccc3c(=O)n2NC(=O)c2ccccc2)cc1 | -2.0 | 0.2 | 2.3 | -31.5
CC1=C/C(=C/c2ccco2)C(=O)O1 | 1.2 | 0.4 | 0.6 | 65.4*
Cc1noc(C)c1-c1nc(Nc2ccc(N3CCOCC3)cc2)c2ncn(Cc3ccc(C(F)(F)F)cc3)c2n1 | -1.0 | 0.7 | 32.4* | 9.2
C=CCNC(=S)N/N=C(\C)c1ccccn1 | -2.6 | -0.6 | 89.5* | 60.1*
CCCCOc1ccc(C(=O)Nc2c(C(N)=O)oc3ccccc23)cc1 | -1.8 | 0.2 | 3.8 | 8.4
CCOC(=O)C1=C(c2ccccc2)N=c2s/c(=C\c3ccc4c(c3)OCO4)c(=O)n2C1c1cc(C(C)C)c(OC)cc1C (configuration not stated) | -0.7 | 2.7* | -2.5 | 18.5
COc1ccc(-c2cnc3c(Nc4cc(OC)c(OC)c(OC)c4)nccn23)cc1 | 1.1 | -0.2 | -7.6 | -3.5
CCc1n[n+](CC(=O)c2ccccc2)c(N)s1 | -9.2 | 0.2 | 57.1* | 10.7
O=C(CC(Nc1ccc(F)cc1)C(=O)O)c1ccccc1 (configuration not stated) | 1.9 | 0.1 | -5.0 | -11.4
Cc1cc(C)c2cc3c(N)c(C(=O)Nc4nccs4)sc3nc2c1 | -0.9 | 5.4* | -16.0 | 4.7
COc1ccc(N(C(C)C(=O)NCc2ccc(C)cc2)S(C)(=O)=O)cc1 (configuration not stated) | -0.4 | -0.1 | -4.2 | -17.5
O=C1C(Nc2ccc(O)cc2)=C/C(=N/S(=O)(=O)c2cccc([N+](=O)[O-])c2)c2ccccc21 | -1.7 | -0.6 | 92.2* | 28.5
O=C(O)CCN(CCC(=O)O)c1nnc(-c2ccccc2)s1 | -0.8 | 0.0 | 8.0 | 5.2
CCOc1ccc(Nc2nc(-c3sc(NC(=O)CC)nc3C)cs2)cc1 | -1.7 | 0.0 | 47.7* | 7.3
COCCNC(=O)/C(C#N)=C/c1c(Oc2cc(C)cc(C)c2)nc2c(C)cccn2c1=O | -1.2 | -0.1 | 6.1 | 18.9
COc1cc(C(=O)Nc2ccccc2C(=O)Nc2ccccc2)cc(OC)c1OC | 0.6 | 0.1 | 53.4* | -8.0
CCOC(=O)c1c(N)sc(C)c1-c1cccc(Cl)c1 | 0.2 | -0.1 | 1.8 | 2.4
Cc1cccc2cc(CN(CCO)C(=O)Nc3ccc(F)cc3)c(=O)[nH]c12 | -0.4 | 2.3* | 12.9 | 8.7
O=S(=O)(c1ccc2oc3ccccc3c2c1)N1CCCc2ccccc21 | -0.6 | 0.0 | 59.2* | -4.3
CCSc1ncc(Cl)c(C(=O)N2CCN(c3ccccc3OC)CC2)n1 | 0.5 | -0.3 | 60.2* | 9.1
Nc1nccc(-c2ccc3nc(C4COc5ccc(C(=O)NC6CCCCC6)cc5C4)[nH]c3c2)n1 (configuration not stated) | 0.7 | 6.0* | 5.8 | -0.2
O=C(CC(NCc1ccccc1)C(=O)O)c1ccc(C2CCCCC2)cc1 (configuration not stated) | -1.2 | -0.1 | 9.6 | -3.0
COc1ccc(CNC(=O)c2ccc(OC)c(OC)c2)cc1 | 1.7 | 0.5 | 3.1 | 16.8
COc1ccc(CC2(C)OC(c3cccs3)=NN2C(C)=O)cc1 (configuration not stated) | 1.4 | -0.1 | 36.3* | 0.3
SMILES | GPR151 activ | FBW7 act | TEAD-YAP inh | MITF primary
Cc1cc(NC(=O)c2ccco2)n(-c2nc3ccccc3[nH]2)n1 | 0.4 | 0.1 | 27.8 | 6.9
COc1cc(Nc2nc(NC3CCC(O)CC3)nc3c2ncn3Cc2ccc(C(F)(F)F)cc2)cc(OC)c1OC (configuration not stated) | 1.5 | 0.0 | 47.0* | 6.6
COCC(=O)NCc1ccc(Cl)cc1 | -0.1 | -0.1 | 0.3 | 0.5
CC(C)(C)n1nc2c(c1NC(=O)c1cc([N+](=O)[O-])ccc1Cl)CSC2 | 2.3 | -0.1 | 89.5* | -6.8
COc1ccc(-c2nnc3sc(NC(=O)c4ccccc4C)nn23)cc1 | 2.1 | 0.1 | -2.0 | -4.7
O=C(NC(=S)Nc1ccc(-c2nc3ncccc3o2)cc1)c1ccccc1Br | -1.5 | 0.4 | -17.9 | 13.0
Clc1cccc(/C=N/Nc2ncnc3nc[nH]c23)c1 | -4.5 | -0.1 | 58.0* | 3.6
COCc1c(C(=O)N/N=C/c2ccccc2Cl)nnn1-c1nonc1N | 0.9 | 0.0 | -5.0 | 5.8
NNC(=O)C(Cc1ccccc1)NC(=O)OCc1ccccc1 (configuration not stated) | 1.4 | 0.0 | 8.4 | 5.5
Cc1ccnc(NS(=O)(=O)c2cc(C)c(Cl)cc2Cl)c1 | 0.1 | 0.0 | 8.7 | 6.9
O=C(NO)c1ccc(Br)s1 | 0.5 | 0.0 | -7.2 | 4.9
NC(=O)C1CCCN1c1nc(-c2cccs2)nc2ccccc12 (configuration not stated) | -0.1 | 0.0 | 3.1 | -6.9
COc1cc(/C=N/O)ccc1OCc1ccccc1F | -3.6 | 0.0 | 37.6* | -12.7
c1ccc(CNc2ncnc3nc(NCCN4CCOCC4)[nH]c23)cc1 | -0.8 | 0.1 | 1.8 | 3.4
COc1cc(OC)c(/C=C2/C(=O)Nc3ccccc32)c(OC)c1 | 2.1 | -0.1 | 53.5* | 0.1
CN(CCC#N)C(=O)c1ccc2ccccc2c1 | 0.0 | -0.1 | 0.7 | 1.0
COc1ccc(C(=O)Nc2ccc(NC(=O)c3ccccn3)cn2)cc1 | 0.7 | -0.2 | -0.3 | -6.2
Cc1ccc[n+](C(C)C(=O)c2ccc(-c3ccccc3)cc2)c1 (configuration not stated) | 0.0 | -0.1 | 65.5* | -10.4
Cc1cc(C)nc(SCC(=O)Nc2ccc(N3CCOCC3)c(Cl)c2)n1 | 2.9 | -0.1 | 31.9* | -3.8
O=C(CN1C(=O)C2C3C=CC(C3)C2C1=O)N1CCN(c2ncccn2)CC1 (configuration not stated) | 1.1 | 0.1 | 2.0 | 1.5
C=CCN(c1ccccc1)S(=O)(=O)c1ccc(F)c(C(=O)Nc2ccc(OCC)cc2)c1 | -0.8 | 0.7 | 38.7* | 15.2
COc1ccc2[nH]c(=O)c(CN(Cc3cccnc3)C(=O)Nc3ccc(F)cc3)cc2c1 | 0.0 | 0.7 | 46.1* | 12.7
O=S1(=O)Nc2c(ccc3cccnc23)-c2ccccc21 | 3.9 | -0.3 | 60.5* | 88.2*
Cc1ccc(C2=C/C(=C/c3ccc(Cl)cc3)C(=O)O2)cc1 | -0.7 | 0.1 | 14.6 | 0.2
CCCC(CCC(=O)Nc1ccccn1)C(=O)O (configuration not stated) | 0.6 | 0.0 | 0.8 | 1.4
CCC(=O)Oc1c(Br)cc(C2Oc3nc(SC)nnc3-c3ccccc3N2C(=O)CC)cc1OC (configuration not stated) | -0.7 | -0.2 | -0.5 | 9.7
COC(=O)Nc1ccc(S(=O)(=O)OCC(F)(F)C(F)F)cc1 | 0.1 | 0.1 | -2.2 | -1.3
